# Results taken from PubChem BioAssay (EPA / NIEHS).
# “And” between values parts separate entries of the source, which are not always exact repeats. Identical values can stand only once. Results filed as inconclusive are left out. The source made the active and inactive calls. The calls were made as follows, unless noted: active = hit-call score of the fitted dose curve at least 0.9, where 1 is the maximum; inactive = score below 0.9.
# Tests used:
# [1] = CCTE_Harrill_HTTr_Viability_MCF7: CCTE's 6-hour Cell Viability Assessment for the High-Throughput Transcriptomics (HTTr) Platform, in MCF-7 cells cultured in DMEM + 10% fetal bovine serum, Harrill Lab (AID 2284010)
# How it was run: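 Membrane integrity was scored by high-content imaging of propidium iodide dye exclusion after a 6 h exposure across an eight-point dilution series. Data were fitted bidirectionally relative to DMSO as negative control and baseline.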
# [2] = CCTE_Harrill_HTTr_Apoptosis_MCF7: CCTE's 6-hour Apoptosis Assessment for the High-Throughput Transcriptomics (HTTr) Platform, in MCF-7 cells cultured in DMEM + 10% fetal bovine serum, Harrill Lab (AID 2284011)
# How it was run: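 MCF-7 cells in DMEM + 10% fetal bovine serum were exposed to chemicals for 6 hours over an eight-point dilution series. Caspase-3/7 activation was imaged by high content imaging with CellEvent Caspase 3/7 Green; bidirectional fitting used DMSO as baseline.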
# [3] = CCTE_Shafer_MEA_dev_per_burst_spike_percent: CCTE's Neural Network Formation Assay for Percent of Spikes in a Burst, Shafer Lab (AID 2284032);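 as to AC50: fitted as a decrease in burst spike percentage below DMSO baseline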
# How it was run: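 Rat primary cortical neurons on 16-electrode MEA wells, dosed from plating day 0 for 12 days with renewal on DIV 5 and 9; spikes-in-bursts percentage averaged over bursting electrodes, collapsed as AUC across days 5, 7, 9, 12; loss direction versus DMSO.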
# [4] = CCTE_Deisenroth_AIME_384WELL_CTox_Active: Cytotoxicity Assessment (CTOX) in CCTE's 384-well Estrogen Receptor Transactivation Assay with AIME metabolic competence (metabolism positive), Deisenroth Lab (AID 2284037; active = hit-call score of the fitted dose curve at least 0.9, where 1 is the maximum;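 also: chemicals first conditioned 2 h by alginate-bound induced rat liver S9 before cells; activity means signal loss indicating cell death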)
# How it was run: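 VM7Luc4E2 breast cells received medium pre-incubated 2 h with chemical over alginate microspheres holding induced male Sprague Dawley rat liver S9; viability read 24 h later by protease-substrate fluorescence. Loss of signal, bidirectional fit, 0.002–200 uM.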
# [5] = biological target: Estrogen receptor (Homo sapiens) (UniProt P03372); assay: CCTE_Deisenroth_AIME_384WELL_LUC_Active: CCTE's 384-well Estrogen Receptor Transactivation Assay with AIME metabolic competence (ERTA luciferase; metabolism positive), Deisenroth Lab (AID 2284030; active = hit-call score of the fitted dose curve at least 0.9, where 1 is the maximum)
# Chain of Estrogen receptor (Homo sapiens) (P03372 whole entry, looked up): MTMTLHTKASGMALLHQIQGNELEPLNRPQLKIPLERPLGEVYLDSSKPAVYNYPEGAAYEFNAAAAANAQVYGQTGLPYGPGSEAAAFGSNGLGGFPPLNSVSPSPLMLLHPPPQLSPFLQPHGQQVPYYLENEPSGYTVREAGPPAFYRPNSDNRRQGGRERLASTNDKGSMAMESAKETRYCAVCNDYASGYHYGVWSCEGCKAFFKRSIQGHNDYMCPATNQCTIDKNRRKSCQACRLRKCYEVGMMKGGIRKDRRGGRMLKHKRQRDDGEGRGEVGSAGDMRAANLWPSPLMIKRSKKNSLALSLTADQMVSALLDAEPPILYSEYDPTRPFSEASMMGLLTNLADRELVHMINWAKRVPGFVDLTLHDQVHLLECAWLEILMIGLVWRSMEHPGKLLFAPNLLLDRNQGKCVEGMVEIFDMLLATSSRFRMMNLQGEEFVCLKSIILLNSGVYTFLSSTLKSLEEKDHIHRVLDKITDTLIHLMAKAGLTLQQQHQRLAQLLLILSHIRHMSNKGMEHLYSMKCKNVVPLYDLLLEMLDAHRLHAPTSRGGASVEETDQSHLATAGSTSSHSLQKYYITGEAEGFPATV
# How it was run: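 Test chemicals (10-point series, 0.002 - 200 uM) were preincubated 2 hours with alginate-immobilized phenobarbital/beta-naphthoflavone-induced male Sprague Dawley rat liver S9; conditioned medium then went onto VM7Luc4E2 breast cells for 24 hour. Luciferase gain-of-signal fitted relative to 17beta-estradiol.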
# [6] = biological target: Estrogen receptor (Homo sapiens) (UniProt P03372); assay: CCTE_Deisenroth_AIME_384WELL_LUC_Inactive: CCTE's 384-well Estrogen Receptor Transactivation Assay without AIME metabolic competence (ERTA luciferase; metabolism negative), Deisenroth Lab (AID 2284038; active = hit-call score of the fitted dose curve at least 0.9, where 1 is the maximum;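 also: hits raise estrogen receptor luciferase signal so potencies reflect agonists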)
# How it was run: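 Chemicals (10-point series, 0.002 - 200 uM) were incubated 2 hours with alginate-water microsphere lids lacking S9, then the conditioned medium was transferred to VM7Luc4E2 breast cells for 24 hour. Luciferase induction was read by bioluminescence, fitted upward relative to 17beta-estradiol.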
# [7] = CCTE_Harrill_HTTr_CellCount_MCF7: CCTE's Cell Proliferation Assessment for the High-Throughput Transcriptomics (HTTr) Platform, Harrill Lab (AID 2284012; active = hit-call score of the fitted dose curve at least 0.9, where 1 is the maximum;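 also: cells exposed to compound for six hours; intended direction is loss of nuclei count meaning fewer cells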)
# How it was run: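 MCF-7 cells were exposed for 6 h to an eight-point dilution series; Hoechst-labeled nuclei were counted by high content imaging. Curves were fitted bidirectionally against DMSO as negative control and baseline, with signal loss indicating reduced cell count.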
smiles,measurement,setting,value
CCCSP(=S)(OCC)Oc1ccc(SC)cc1 (stereo not given),outcome,[1],inactive
same,outcome,[2],inactive
C=CCN=C=S,outcome,[1],inactive
same,outcome,[2],inactive
CC(C=O)Cc1ccc2c(c1)OCO2 (stereo not given),outcome,[1],inactive
same,outcome,[2],inactive
CCOc1cc(C=O)ccc1O,outcome,[1],inactive
same,outcome,[2],inactive
CC(C)[C@H](C(=O)OC(C#N)c1cccc(Oc2ccccc2)c1)c1ccc(OC(F)F)cc1 (stereo not given in full),outcome,[1],inactive
same,outcome,[2],inactive
CC(C)=CC1C(C(=O)OCc2cccc(Oc3ccccc3)c2)C1(C)C (stereo not given),outcome,[1],inactive
same,outcome,[2],inactive
O=[N+]([O-])c1ccccc1O,outcome,[1],inactive
same,outcome,[2],inactive
CCOC(=O)CCN(SN(C)C(=O)Oc1cccc2c1OC(C)(C)C2)C(C)C,outcome,[1],inactive
same,outcome,[2],inactive
Cc1cccc(C)c1NC(=O)CN1CCCC1=O,outcome,[1],inactive
same,outcome,[2],inactive
Brc1ccc(Br)cc1,outcome,[1],inactive
same,outcome,[2],inactive
Oc1c(Br)cc(Br)cc1Br,outcome,[1],inactive
same,outcome,[2],inactive
O=[N+]([O-])c1cccc2ccccc12,outcome,[1],inactive
same,outcome,[2],inactive
N#CCCC(Br)(C#N)CBr (stereo not given),outcome,[1],inactive
same,outcome,[2],inactive
O=[N+]([O-])c1ccc(Cl)c([N+](=O)[O-])c1,AC50,[1],67.7 µM (active) and 56.9 µM (active)
same,outcome,[2],inactive
O=C(NC(=O)c1c(F)cccc1F)Nc1ccc(Cl)cc1,outcome,[1],inactive
same,outcome,[2],inactive
O=C1C[C@@H]2OCC=C3CN4CC[C@]56c7ccccc7N1[C@H]5[C@H]2[C@H]3C[C@H]46,outcome,[1],inactive
same,outcome,[2],inactive
O=S1OC[C@@H]2[C@H](CO1)[C@]1(Cl)C(Cl)=C(Cl)[C@@]2(Cl)C1(Cl)Cl (stereo not given in full),outcome,[1],inactive
same,outcome,[2],inactive
C[As+](C)(C)CC(=O)[O-],outcome,[1],inactive
same,outcome,[2],inactive
CC(=O)C(F)(F)C(F)(F)F,outcome,[3],inactive
N#CS,outcome,[1],inactive
same,outcome,[2],inactive
same,outcome,[4],inactive
Cc1cc(Cl)ccc1OCCCC(=O)O,outcome,[1],inactive
same,outcome,[2],inactive
same,outcome,[4],inactive
OC[C@@H](O)[C@H]1O[C@@H]2O[C@H](C(Cl)(Cl)Cl)O[C@@H]2[C@H]1O,outcome,[1],inactive
same,outcome,[2],inactive
CCN(CCO)CCO,outcome,[5],inactive
same,outcome,[4],inactive
same,outcome,[6],inactive
O=C(CBr)c1ccc(O)cc1,outcome,[4],inactive
Nc1ncn[nH]1,outcome,[1],inactive
same,outcome,[2],inactive
same,outcome,[4],inactive
Cc1cc(Cl)ccc1OC(C)C(=O)O (stereo not given),outcome,[5],inactive
same,outcome,[4],inactive
same,outcome,[6],inactive
CC(C)O.CC(C)O.OCCN(CCO)CCO.OCCN(CCO)CCO.[Ti],outcome,[1],inactive
same,outcome,[2],inactive
same,outcome,[4],inactive
O=CCCl,outcome,[1],inactive
same,outcome,[2],inactive
same,outcome,[7],inactive
OC(Cc1ccccc1Cl)(Cn1[nH]cnc1=S)C1(Cl)CC1 (stereo not given),outcome,[1],inactive
same,outcome,[2],inactive
same,AC50,[3],50 µM (active)
CC(F)(F)CC(F)(F)F,outcome,[3],inactive
CC(C)N(C(=O)CCl)c1ccccc1,outcome,[1],inactive
same,outcome,[2],inactive
same,outcome,[7],inactive
O=C(O)COc1ccc(Cl)cc1,outcome,[1],inactive
same,outcome,[2],inactive
same,outcome,[5],inactive
same,outcome,[6],inactive
Clc1cccc(Cl)c1,outcome,[1],inactive
same,outcome,[2],inactive
same,outcome,[7],inactive
FC(F)OCC(F)(F)C(F)(F)F,outcome,[3],inactive
Cc1cc(C(C)(C)c2ccc(O)c(C)c2)ccc1O,outcome,[1],inactive
same,outcome,[2],inactive
same,outcome,[7],inactive
C=CCOC(F)(C(F)(F)F)C(F)(F)F,outcome,[3],inactive
O=S(=O)(F)C(F)(F)C(F)(F)C(F)(F)C(F)(F)F,outcome,[3],inactive
O=c1[nH]c2ccccc2n1C1CCN(CCCC(c2ccc(F)cc2)c2ccc(F)cc2)CC1,AC50,[1],77.9 µM (active)
same,AC50,[2],60.9 µM (active)
same,AC50,[7],94.7 µM (active)
CNC(=O)CSP(=O)(OC)OC,outcome,[1],inactive
same,outcome,[7],inactive
same,outcome,[3],inactive
Cc1cc(SCc2sc(-c3ccc(C(F)(F)F)c(F)c3)nc2C)ccc1OCC(=O)O,outcome,[1],inactive
same,outcome,[2],inactive
same,outcome,[7],inactive
CCOCn1c(-c2ccc(Cl)cc2)c(C#N)c(Br)c1C(F)(F)F,outcome,[1],inactive
same,outcome,[2],inactive
same,AC50,[3],6.04 µM (active)
N#CCC#N,outcome,[1],inactive
same,outcome,[2],inactive
same,outcome,[5],inactive
same,outcome,[4],inactive
same,outcome,[6],inactive
C=CC(F)(C(F)(F)F)C(F)(F)C(F)(F)F (stereo not given),outcome,[3],inactive
CCOc1ccc(N)cc1,outcome,[5],inactive
same,outcome,[4],inactive
same,outcome,[6],inactive
CNC(=O)O/N=C/C(C)(C)S(C)(=O)=O,outcome,[1],inactive
same,outcome,[2],inactive
same,outcome,[5],inactive
same,outcome,[4],inactive
same,outcome,[6],inactive
Cc1cc(Cl)ccc1N,outcome,[1],inactive
same,outcome,[2],inactive
same,outcome,[7],inactive
COc1ccc(N)cc1,outcome,[4],inactive
O=c1[nH]c(=O)n(Cl)c(=O)n1Cl,outcome,[4],inactive
O=S1(=O)OC(c2cc(Br)c(O)c(Br)c2)(c2cc(Br)c(O)c(Br)c2)c2ccccc21,outcome,[1],inactive
same,outcome,[2],inactive
same,AC50,[4],160 µM (active)
NC(=O)c1ccc(N)nc1,AC50,[3],5.88 µM (active)
CCOP(=S)(OCC)O/N=C(\C#N)c1ccccc1,outcome,[1],inactive
same,outcome,[2],inactive
same,outcome,[7],inactive
Nc1ccc(N)cc1,outcome,[1],inactive
same,outcome,[2],inactive
same,outcome,[7],inactive
CCC[CH2][Sn]([Cl])([Cl])[CH2]CCC,outcome,[1],inactive
same,outcome,[2],inactive
same,AC50,[4],13.6 µM (active)
